Only some compounds are listed: those with a hit (about 5.1% of all), similar ones and a draw of the others.
Tau fluor cs – counter-screen for tau fibril formation inhibitors | tau K18 P301L Alexa594 fluorescence, heparin fibrillization | Potency, µM (doses to about 57.7 µM), for the others: at the top dose activity change, negative = decrease | actives 0.93% (n = 280,000); further: potency means the concentration at half of the fitted maximal effect; nearly all actives have a fitted effect of over 55% in size
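Human tau K18 P301L (15 uM unlabeled, 0.24 uM Alexa 594-labeled) in 100 mM sodium acetate pH 7 with 20 uM heparin, 6 hr at 37 C. ThT 30 uM added, 1 hr ambient; Alexa 594 FP and total fluorescence read at 555/632 nm.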
JMJD2E inh – inhibitors of human JMJD2E histone demethylase; AID 2147; actives 1.6% (n = 230,000); Potency, µM (top dose mostly 57.1 µM), for the others: at the top dose activity change, negative = inhibition, actives largely listed as inhibitors; JMJD2E catalytic domain, FDH-coupled NADH fluorescence (FDH is formaldehyde dehydrogenase); B2RXH2; active means well fitted inhibition curve with a large enough effect, not every such curve was filed as active; inconclusive means small, poorly fitted or top-dose-only effect, or another doubt; inactive means no such curve, though single readings can be large or run the other way;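 further: potency means the concentration at half of the fitted maximal effect; 0% = wells with enzyme and -100% = buffer wells without enzyme; nearly all actives have a fitted effect of over 50% in size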
Target sequence (B2RXH2 1-337 limits assumed): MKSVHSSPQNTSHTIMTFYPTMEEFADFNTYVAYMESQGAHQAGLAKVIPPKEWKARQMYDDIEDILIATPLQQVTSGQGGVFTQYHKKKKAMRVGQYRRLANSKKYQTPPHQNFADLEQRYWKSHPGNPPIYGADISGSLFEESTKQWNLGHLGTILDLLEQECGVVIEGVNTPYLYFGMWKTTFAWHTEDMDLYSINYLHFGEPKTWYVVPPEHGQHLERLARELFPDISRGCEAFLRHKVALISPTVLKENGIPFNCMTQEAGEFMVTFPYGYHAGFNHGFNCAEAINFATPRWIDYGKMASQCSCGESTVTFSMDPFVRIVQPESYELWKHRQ
Tau fibril ThT – tau fibrillization inhibition (ThT binding). Potency, µM (doses to about 57.4 µM), without a hit: at the highest dose activity, negative = inhibition, most hits filed as inhibitors. recombinant tau K18 P301L (four-repeat tau fragment), heparin-induced fibrillization, ThT fluorescence. P10636. actives 2.1% (n = 270,000); further: potency means the concentration at half of the fitted maximal effect; nearly all actives have a fitted effect of over 55% in size
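Recombinant human tau K18 fragment […] carrying P301L, 15 uM unlabeled plus 0.24 uM Alexa 594-labeled, was fibrillized with 20 uM heparin in 100 mM sodium acetate pH 7 for 6 hr at 37 C; 30 uM ThT fluorescence read after 1 hr.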
Tau FP inhib – blocks human tau fibril formation measured by polarization; P10636; K18 P301L tau heparin fibrillization, Alexa594 FP, 6 h; Potency, µM (series often up to 57.7 µM), for the others: at the highest dose activity, negative = inhibition, actives largely listed as inhibitors; actives 0.39% (n = 280,000); AID 1468; further: potency means the concentration at half of the fitted maximal effect; nearly all actives have a fitted effect of over 55% in size
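Steps: dispense K18 P301L tau (15 uM plus 0.24 uM Alexa 594 tracer, final) in pH 7 sodium acetate; add compound; add heparin (20 uM final); incubate 6 hr, 37 C; add ThT (30 uM final); after 1 hr ambient, read FP.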
PNC assembly inh – blocks assembly of the perinucleolar compartment; PC3M PTB-GFP, PNC prevalence imaging, 16 h; hits give low values; activity change (PNC), negative = inhibition, % at 10 µM; actives 3.1% (n = 140,000); AID 2417;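 active means readout at or below -70, meaning at least 70% loss of cells showing the perinucleolar compartment, a nuclear body marking cancer cells; inconclusive means readout between -30 and a set limit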;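 further: plate controls were DMSO wells for no effect and camptothecin positive control wells for full effect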
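Compounds are pinned in duplicate onto adhered PC3M cells stably expressing GFP-tagged PTB and incubated 16 h at 37 C. Cells are then fixed, nuclei stained with Hoechst, and PNC-positive cells counted.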
NPSR antagonist – antagonists of human neuropeptide S receptor cAMP signaling. Potency, µM (highest dose often 38.3 µM), inactives show at the top dose activity change, negative = inhibition, usual class: inhibitors. AID 1461. CHO-NPSR cells, cAMP TR-FRET, antagonist mode. Q6W5P4. actives 1% (n = 220,000); further: potency means the concentration at half of the fitted maximal effect; nearly all actives have a fitted effect of over 50% in size
Target sequence (Q6W5P4 whole entry, looked up): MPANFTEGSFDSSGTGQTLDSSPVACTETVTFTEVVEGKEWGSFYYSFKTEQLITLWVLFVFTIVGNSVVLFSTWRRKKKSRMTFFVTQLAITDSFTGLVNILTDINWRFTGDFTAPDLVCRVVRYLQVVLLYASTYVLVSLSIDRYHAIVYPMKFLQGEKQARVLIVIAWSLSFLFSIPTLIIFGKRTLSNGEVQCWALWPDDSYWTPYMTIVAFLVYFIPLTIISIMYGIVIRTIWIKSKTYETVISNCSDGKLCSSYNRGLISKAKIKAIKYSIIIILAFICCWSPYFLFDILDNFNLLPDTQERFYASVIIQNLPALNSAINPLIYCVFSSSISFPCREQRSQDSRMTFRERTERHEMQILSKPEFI
* hit, by the source's call; ? = inconclusive; . = no result shown; ! = not confirmed by another sample; [ ] = dose if it differs, or a comment. Unless noted, the call rests on the fitted dose curve; in most records, active means well fitted curve in the direction sought with a large enough effect; inconclusive means small, poorly fitted or top-dose-only effect, or another doubt; inactive means no such curve, though single readings can be large; an effect the other way counts as inactive or inconclusive. Unless noted, on the % scale 0 is the no-effect control and ±100 the full control effect.

SMILES	Tau fluor cs	JMJD2E inh	Tau fibril ThT	Tau FP inhib	PNC assembly inh	NPSR antagonist
Cc1cc(Nc2ccccc2)n(-c2cccc(Cl)c2)n1	-26%	-3%	-4%	11%	-96*	-9%[46.1 µM]
COc1ccc(N2CCN(C(=S)Nc3cc(C)cc(C)c3)CC2)cc1	-14%	-14%	-13%	-9%	-106*	-10%[46.1 µM]
COc1ccccc1N1CCN(C(=O)c2cc3c(=O)n(C)c4ccccc4c3s2)CC1	-14%	.	?	6%	.	.
COc1ccc2cc3cc(C(=O)NCc4ccco4)oc3nc2c1	-12%	?	-14%	-3%	-8	-22%[46.1 µM]
N#Cc1ccc(C(=O)Nc2ccc(N3CCN(C(=O)c4ccco4)CC3)cc2)c(F)c1	-17%	0%	1µM*	-1%	22	-16%[46.1 µM]
Cc1cc(C)c2cccc(N)c2n1	-4%	?	-20%	9%	.	-8%
COc1cc(O)ccc1C1CC(=O)Nc2c1c(=O)nc(SCc1ccccc1C)n2C (stereo unspecified)	-5%	.	-3%	-5%	.	.
CC(C)C(=O)Nc1cc(S(=O)(=O)Nc2ccc(Cl)cc2)ccc1Cl	-27%	7%	-3%	-12%	-9	1%[46.1 µM]
CC1=NN(C(N)=S)C(=O)C1N=Nc1c(C)cc(C)cc1C (stereo unspecified)	-21%	5%	4.5µM*	3%	7	-13%[46.1 µM]
CC(=O)Nc1cccc(OCC(=O)Nc2ccc(F)cc2)c1	1%	7%	-3%	6%	25	-5%[46.1 µM]
CCCCCC(=O)Nc1nc(C)c(-c2csc(Nc3cc(Cl)ccc3C)n2)s1	?	-2%	?	7%	-2	-6%[46.1 µM]
O=C(Nc1ccc(NC(=O)c2ccco2)nc1)c1cccnc1	0%	5%	2%	-3%	-100*	-2%[46.1 µM]
Cc1ccccc1CCNC(=O)c1ccc(Cn2c(=O)c3cccn3c3cccnc32)cc1	-18%	.	9%	?	.	.
Cc1ccc(NC(=O)CSc2nc3ccc(Br)cc3[nH]2)c(C)c1	?	.	9%	22µM*	.	.
CN=C(NC1CCCCC1)c1ccc(Cl)cc1	-3%	-3%	-3%	4%	-103*	10%
O=[N+]([O-])/C=C/c1cn(Cc2ccccc2)c2ccccc12	-9%	5%	?	2%	19	10µM*
CCC(C)Nc1nc(N)c([N+](=O)[O-])c(Nc2ccccc2OC)n1 (stereo unspecified)	?	-3%	?	?	.	17%[7.67 µM]
Cn1c(N2CCOCC2)c(/C=N/OC(=O)c2ccc(F)cc2)c2ccccc21	-29%	3%	0%	-3%	-99*	-18%[46.1 µM]
Cc1ccc(C(=O)Nc2nc(-c3ccccn3)cs2)o1	-28%	?	?	-6%	.	38%
NC(=S)NCCC[C@H](N)C(=O)O	-3%	.	-9%	-14%	.	.
CCCn1nc([N+](=O)[O-])c(C(C#N)c2nc3ccccc3o2)c(Cl)c1=O (stereo unspecified)	14µM*[quencher]	5%	7.1µM*	?	?	?
O=c1cc(-c2ccccc2)n2c(SCc3c(F)cccc3Cl)nnc2[nH]1	-12%	.	-9%	-7%	.	.
COc1ccc(-c2[nH]ncc2C(=O)NCc2ccccc2OC)cc1	-7%	.	-3%	6%	.	.
CCn1ccc2cc(S(=O)(=O)N3CCC(C(=O)NCc4cccc(C)c4)CC3)ccc21	-16%	.	-1%	-4%	.	.
CCn1c(=O)c2sccc2n2c(CCC(=O)Nc3ccc(OC)cc3OC)nnc12	-4%	.	0%	0%	.	.
SMILES	Tau fluor cs	JMJD2E inh	Tau fibril ThT	Tau FP inhib	PNC assembly inh	NPSR antagonist
CNC(=O)c1c(NC(=O)c2cc(=O)c3ccccc3o2)sc2c1CCC2	-6%	.	?	-1%	.	.
C=CCOC(=O)[C@H](O)[C@@H](O)C(=O)OCC=C	1%	-4%	3%	7%	.	.
CC(C)(C)C(=O)Nc1ccc2nc(SCC(=O)N3CCCC3)sc2c1	-5%	.	-5%	6%	.	.
CC1CCN(c2c(NCC3CCC(C(=O)Nc4ccccn4)CC3)c(=O)c2=O)CC1 (stereo unspecified)	-10%	2%	-10%	-6%	-119*	-4%
C/C(=N\Nc1nnc2c3ccccc3n(C)c2n1)c1ccc(C)o1	-9%	-2%	14µM*	5%	-1	-6%
Cc1cccc(-c2nc3scc(CCNS(=O)(=O)c4ccc(F)c(C(F)(F)F)c4)n3n2)c1	-13%	.	9%	?	.	.
Cc1ccsc1C=Nc1ccc(O)cc1	?	3%	3.5µM*	11µM*	-6	-15%[46.1 µM]
CNc1oc(-c2ccc(C)cc2)nc1P(=O)(c1ccccc1)c1ccccc1	-19%	-9%	?	12%	-11	13µM*
CN(C)c1ccc(NC(=O)c2ccc3nsnc3c2)cc1	-30%	7%	7.9µM*	5%	27	-16%[46.1 µM]
Cc1ccccc1N=Nc1c(C)[nH]n(C(N)=S)c1=O	-18%	1%	14µM*	8%	-113*	-17%
CSc1nc(N)nc(SCC(=O)C23CC4CC(CC(C4)C2)C3)c1C#N	?	-23%	-1%	?	-4	?
O=S(=O)(Nc1cccc(-c2ccc(N3CCOCC3)nn2)c1)c1ccccc1C(F)(F)F	-16%	.	-5%	-6%	.	.
O=C(c1ccc2nc(-c3ccco3)c(-c3ccco3)nc2c1)N1CCN(c2ccccc2)CC1	?	?	?	-2%	-12	?
CC1(C)CC(=O)C2=C(C1)N(c1cccnc1)C(N)=C(C#N)C2c1cccs1 (stereo unspecified)	-20%	-3%	20µM*	?	0	-8%
Cc1ccc(C(=O)COC(=O)CCC(=O)Nc2ccc(Oc3cc(C)ccc3C(C)C)cc2)cc1	-12%	.	-4%	-4%	.	.
O=C(O)/C=C/c1ccc(O)c(O)c1	-21%	0.56µM*!	?	-10%	46	5%
Cc1nn(-c2ccccc2)c2sc(C(=O)Nc3cccc(Cl)c3)cc12	?	.	?	3.2µM*	.	.
O=C(CNCC1CCCO1)Nc1ccccc1N1CCOCC1 (stereo unspecified)	-3%	?	-14%	-2%	-86*	-12%[46.1 µM]
COc1ccc(Cl)cc1NC(=O)Cn1cnc2sc(C)c(S(=O)(=O)N3CCN(c4ccccc4OC)CC3)c2c1=O	?	.	-3%	-4%	.	.

Bioassay records deposited in PubChem BioAssay by National Center for Advancing Translational Sciences (NCATS).
